# In PubChem BioAssay (NCATS):
# Results filed as inconclusive are left out. A call without a number means that no potency is given here. A number with no mark means an inactive call. The source made the active and inactive calls. Calls follow the shape of the dose curve; as a rule, active = well fitted curve in the direction sought with a large enough effect; inconclusive = small, poorly fitted or top-dose-only effect, or another doubt; inactive = no such curve, though single readings can be large; an effect the other way counts as inactive or inconclusive.
# What was measured:
# [1] = target: Aldehyde dehydrogenase, mitochondrial (Homo sapiens) (UniProt P05091); experiment: qHTS for Inhibitors of the Aldehyde Dehydrogenase Family (ALDH2) Primary screen (AID 2061308); also: nearly all actives have a fitted effect of over 55% in size
# [2] = target: Retinaldehyde dehydrogenase 3 (Homo sapiens) (UniProt P47895); experiment: qHTS for Inhibitors of the Aldehyde Dehydrogenase Family (ALDH1A3) Primary screen (AID 2061315)
# [3] = BET inhibitor-based combinations targeting novel dependencies in MECOM-rearranged (r) AML: SET-2 cell line (AID 2202231); conditions: SET-2 AML cells viability, CellTiter-Glo luminescence, 48 h; viability: hits give low values, concentration not given here; also: nearly all actives have a fitted effect of over 35% in size; also: potency is read from the fitted curve at half-maximal effect
# In short: (§1)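 A 48 hr incubation preceded viability reading by CellTiter-Glo, with 15 min room-temperature development. Dose series had 11 points; normalization used DMSO and empty wells; AUC was computed and mean-centered per line as Z-AUC.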
# [4] = BET inhibitor-based combinations targeting novel dependencies in MECOM-rearranged (r) AML: OCI-AML3 cell line (AID 2202232); conditions: Potency: OCI-AML3 viability; also: nearly all actives have a fitted effect of over 35% in size; also: potency is read from the fitted curve at half-maximal effect
# In short: as §1
# [5] = BET inhibitor-based combinations targeting novel dependencies in MECOM-rearranged (r) AML: HNT-34 cell line (AID 2202234); also: nearly all actives have a fitted effect of over 35% in size; also: potency is read from the fitted curve at half-maximal effect
# In short: (§2)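 Each compound is tested in an 11-point concentration series against 500 seeded cells/well for 48 hr. The luminescent viability signal is normalized to DMSO and blank wells, then reduced to AUC and a cell-line-centred Z-AUC.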
# [6] = BET inhibitor-based combinations targeting novel dependencies in MECOM-rearranged (r) AML: UCSD-AML1 cell line (AID 2202235); also: nearly all actives have a fitted effect of over 40% in size; also: potency is read from the fitted curve at half-maximal effect
# In short: as §2
# [7] = BET inhibitor-based combinations targeting novel dependencies in MECOM-rearranged (r) AML: AML-191 cell line (AID 2202236; also: nearly all actives have a fitted effect of over 35% in size; also: potency is read from the fitted curve at half-maximal effect)
# In short: as §1
# [8] = BET inhibitor-based combinations targeting novel dependencies in MECOM-rearranged (r) AML: MV-4-11 cell line (AID 2202233); also: nearly all actives have a fitted effect of over 45% in size; also: potency is read from the fitted curve at half-maximal effect
# In short: as §2
# [9] = target: Retinaldehyde dehydrogenase 3 (Homo sapiens) (UniProt P47895); experiment: qHTS for Inhibitors of the Aldehyde Dehydrogenase Family (ALDH1A3) Confirmatory screens (AID 2061311); also: potency is read from the fitted curve at half-maximal effect; nearly all actives have a fitted effect of over 60% in size
# [10] = target: Retinal dehydrogenase 2 (Homo sapiens) (UniProt O94788); experiment: qHTS for Inhibitors of the Aldehyde Dehydrogenase Family (ALDH1A2) Confirmation screens (AID 2061314); also: potency is read from the fitted curve at half-maximal effect; nearly all actives have a fitted effect of over 65% in size
# [11] = target: Aldehyde dehydrogenase 1A1 (Homo sapiens) (UniProt P00352); experiment: qHTS for Inhibitors of the Aldehyde Dehydrogenase Family (ALDH1A1) Confirmatory screens (AID 2061316); also: potency is read from the fitted curve at half-maximal effect; nearly all actives have a fitted effect of over 65% in size
# [12] = BET inhibitor-based combinations targeting novel dependencies in MECOM-rearranged (r) AML: AML-194 cell line (AID 2202237; also: nearly all actives have a fitted effect of over 40% in size; also: potency is read from the fitted curve at half-maximal effect)
# In short: as §1
smiles,measurement,setting,value
CCOc1ccc(CCNC(=O)c2cc3ccccc3n2Cc2cccc(C)c2)cc1OCC,Potency,[1],inactive
same,Potency,[2],inactive
O=C1CCCC2=C1C(c1[nH]ncc1Cl)N=C(Nc1nc3ccc(F)cc3o1)N2 (configuration not stated),Potency,[1],inactive
same,Potency,[2],inactive
O=C(O)c1ccc(O)c2ncc(N3CCCNCC3)cc12,Potency,[2],inactive
S=P(c1ccccc1)(c1ccccc1)c1c[n+](Cc2ccccc2)c2ccccn12,Potency,[1],inactive
same,Potency,[2],inactive
C[C@H]1CCC/C=C/C2C[C@H](O)C[C@H]2[C@H](O)/C=C/C(=O)O1 (some centres not stated),Potency,[1],inactive
same,Potency,[2],inactive
same,Potency,[3],332 nM (active)
same,Potency,[4],417 nM (active)
same,Potency,[5],296 nM (active)
same,Potency,[6],209 nM (active)
same,Potency,[7],332 nM (active)
CN(C)NC(=O)CCC(=O)O,viability,[3],87.9%
same,Potency,[4],inactive
same,Potency,[8],inactive
same,Potency,[5],inactive
same,Potency,[7],inactive
CC1(C)CC(O)CC(C)(C)N1O,viability,[3],115%
same,Potency,[4],inactive
same,Potency,[8],inactive
same,Potency,[5],inactive
same,Potency,[6],inactive
[Cl][Pt].[NH2-].[NH2-].c1ccncc1,Potency,[9],11.3 µM (active)
same,Potency,[10],17.9 µM (active)
same,Potency,[11],7.12 µM (active)
Oc1ccc2c3c1O[C@H]1c4[nH]c5c(N=C=S)cccc5c4C[C@@]4(O)[C@@H](C2)N(CC2CC2)CC[C@]314,Potency,[1],inactive
same,Potency,[2],inactive
CCOP(=O)(OCC)C(C)NC(=O)N(CCCl)N=O (configuration not stated),viability,[3],106%
same,Potency,[4],inactive
same,Potency,[5],inactive
same,Potency,[6],inactive
same,Potency,[12],inactive
CN1C(=O)[C@]23CC4C(C)(C)[C@@]5(C[C@@]41CN2CC[C@@]3(C)O)C(=O)Nc1c5ccc2c1OC=CC(C)(C)O2 (some centres not stated),Potency,[2],inactive
C[C@]12CC[C@H](O)CC1=CC[C@@H]1[C@@H]2CC[C@]2(C)C(=O)CC[C@@H]12,Potency,[1],inactive
same,Potency,[2],inactive
same,viability,[3],109%
same,Potency,[4],inactive
same,Potency,[8],inactive
same,Potency,[6],inactive
same,Potency,[12],inactive
COC(=O)[C@@]12OC[C@]34[C@H]([C@@H](O)[C@@H]1O)[C@@]1(C)CC(=O)C(O)=C(C)[C@@H]1C[C@H]3OC(=O)[C@H](OC(=O)/C=C(\C)C(C)C)[C@@H]24,Potency,[3],26.3 nM (active)
same,Potency,[4],7.4 nM (active)
same,Potency,[5],4.2 nM (active)
same,Potency,[6],3.3 nM (active)
same,Potency,[7],6.6 nM (active)
S=P(c1ccccc1)(c1ccccc1)c1c(-c2ccccc2)[nH]c2ccccc12,Potency,[2],inactive
CO[C@H]1[C@H](O)[C@H](O[C@H]2CC[C@]3(C=O)C4CC[C@]5(C)[C@H](C6=CC(=O)OC6)CC[C@]5(O)C4CC[C@@H]3C2)O[C@@H](C)[C@@H]1O (some centres not stated),Potency,[1],inactive
same,Potency,[2],inactive
COC1C(O)C(OC2CCC3(C=O)C(CCC4C3CCC3(C)C(C5=CC(=O)OC5)CCC43O)C2)OC(C)C1OC1OC(CO)C(O)C(O)C1O (configuration not stated),Potency,[1],inactive
same,Potency,[2],inactive
CCCCCCC(C)(C)c1cc(O)c2c(c1)OC(C)(C)C1CC=C(CO)C[C@H]21 (some centres not stated),Potency,[3],23500 nM (active)
same,Potency,[4],26300 nM (active)
same,Potency,[8],29500 nM (active)
same,Potency,[5],14800 nM (active)
same,Potency,[7],18600 nM (active)
C/C(=C\c1csc(C)n1)[C@@H]1C[C@@H]2O[C@]2(C)CCC[C@H](C)[C@H](O)[C@@H](C)C(=O)C(C)(C)[C@@H](O)CC(=O)O1,Potency,[3],18.6 nM (active)
same,Potency,[4],5.9 nM (active)
same,Potency,[8],9.3 nM (active)
same,Potency,[5],8.3 nM (active)
C=C1[C@@H](C)[C@H]2[C@H](Cc3ccccc3)NC(=O)[C@]23OC(=O)/C=C/C(=O)CCC[C@@H](C)C/C=C/[C@H]3[C@@H]1O,Potency,[2],inactive
CCOc1ccc(CCNC(=O)c2cc3ccccc3n2Cc2cccc(C)n2)cc1OCC,Potency,[1],inactive
same,Potency,[2],inactive
COc1cc([C@@H]2c3cc4c(cc3[C@@H](O)C3COC(=O)C32)OCO4)cc(OC)c1O (some centres not stated),Potency,[3],468 nM (active)
same,Potency,[4],296 nM (active)
same,Potency,[8],372 nM (active)
same,Potency,[6],332 nM (active)
same,Potency,[12],332 nM (active)
CCc1nn2c(=O)cc(N3CCN(C)CC3)nc2s1,Potency,[1],inactive
same,Potency,[2],inactive
COc1cc2c(cc1F)C(c1ccccc1Cl)=Nc1c(n[nH]c1C)N2,Potency,[3],13200 nM (active)
same,Potency,[4],3720 nM (active)
same,Potency,[8],1860 nM (active)
same,Potency,[7],1660 nM (active)
same,Potency,[12],2350 nM (active)
Cc1nc2ccccn2c1P(=S)(c1ccccc1)c1ccccc1,Potency,[2],inactive
CC(C)(O)/C=C\C(=O)[C@](C)(O)[C@H]1[C@H](O)C[C@]2(C)[C@@H]3CC=C4[C@@H](C=C(O)C(=O)C4(C)C)[C@]3(C)C(=O)C[C@@]12C,Potency,[3],1660 nM (active)
same,Potency,[4],417 nM (active)
same,Potency,[8],148 nM (active)
same,Potency,[6],148 nM (active)
same,Potency,[12],417 nM (active)
